The record followed here is PubChem BioAssay (NCATS).

The experiment in a line: High-throughput drug toxicity screening in the BPDCN cell line Gen2.2 (AID 1224824). Conditions: Gen2.2 BPDCN cells; at 45.8 µM (top of the series) unless noted. The source says: Blastic plasmacytoid dendritic cell neoplasm (BPDCN) is a rare, aggressive and largely incurable hematologic malignancy originating from plasmacytoid dendritic cells (pDCs). Although an initial response to chemotherapy is common, BPDCN prognosis is extremely poor and most patients relapse with drug-resistant disease leading to a median overall survival of ~1 year after diagnosis. To explore novel potential therapeutic strategies in BPDCN, we performed a high-throughput drug toxicity screening in BPDCN cell liens, using of a library of 1,912 small molecules, enriched for compounds that are either approved or in early stages of development for cancer therapy.
A total of 500 exponentially growing Gen2.2 cells were seeded per well in 5 uL of media (RPMI + Glutamine, without phenol red plus10% FBS and 1X Pen/Strep) into 1536-well solid white high base tissue culture treated Greiner One Bio Plates (789173-F), using a multidrop combi dispenser and a small sterile cassette. Compounds and controls totaling 23nL per well (negative control DMSO and positive control 9.2 uM Bortezomib-final) were immediately added to the plates using a 1536 head pin tool from Kalypsys. The plates were then covered with stainless steel gasket lids from Kalypsys and incubated for 48 hours at 37C under 95% relative humidity with 5% CO2. After 48 hours, the plates were removed and allowed to reach room temperature before 3 uL of Cell Titer Glo reagent (Promega) were added using an Aurora Flying Reagent Dispenser Bioraptor. The plates were then spun at 1000 rpms to remove bubbles and incubated for 15 minutes at room temperature before reading on a ViewLux using a luminescent filter with a 10 second exposure. The relative luciferase units were used to calculated percent activity using DMSO as 100% and Bortezomib as 0%.
Turning to `CNC(=O)c1nn(C)c2c1C(C)(C)Cc1cnc(Nc3ccc(N4CCN(C)CC4)cc3)nc1-2`, the cell viability, % of control (lower = more cytotoxic) came to 3.63%. Consider `CC1(C)CCC(c2ccc(Cl)cc2)=C(CN2CCN(c3ccc(C(=O)NS(=O)(=O)c4ccc(N[C@H](CCN5CCOCC5)CSc5ccccc5)c(S(=O)(=O)C(F)(F)F)c4)cc3)CC2)C1`, for which the cell viability, % of control (lower = more cytotoxic) was 7.3%.

Regarding `Nc1cc(C(F)(F)F)c(-c2cc(N3CCOCC3)nc(N3CCOCC3)n2)cn1`, the cell viability, % of control (lower = more cytotoxic) is 9.37%. Regarding `Nc1ccn([C@@H]2O[C@H](CO)[C@H](O)C2(F)F)c(=O)n1`, the cell viability, % of control (lower = more cytotoxic) turned out to be 144%. Consider `C=CC(=O)Nc1cccc(Oc2nc(Nc3ccc(N4CCN(C)CC4)cc3OC)ncc2Cl)c1`, for which the cell viability, % of control (lower = more cytotoxic) amounted to 8%. On to `Nc1nc(NCCNc2ncc(-n3ccnc3)c(-c3ccc(Cl)cc3Cl)n2)ccc1[N+](=O)[O-]`, for which the cell viability, % of control (lower = more cytotoxic) came out at 9.17%. With `Cc1c(CN2CCN(S(C)(=O)=O)CC2)sc2c(N3CCOCC3)nc(-c3cnc(N)nc3)nc12`, the cell viability, % of control (lower = more cytotoxic) stood at 16.1%. To `CCC[C@H](NC(=O)C(C#N)=Cc1cccc(Br)n1)c1ccccc1` belongs 15.9%. To `CCCCCN(CCC12CC3CC(CC(C3)C1)C2)C(=O)NCCCc1ccncc1` belongs 111%; to `CC(C)c1ccccc1Cc1cc(C(=O)Nc2ccc(S(=O)(=O)c3ccccc3C(C)(C)C)cc2)c(O)c(O)c1O`, 20.8%; to `Nc1ccccc1NC(=O)c1ccc(CNC(=O)OCc2cccnc2)cc1`, 2.59%. With `O=C(NCCS(=O)(=O)c1ccc(C(F)(F)F)cn1)c1ccc(Cl)cc1`, the cell viability, % of control (lower = more cytotoxic) was found to be 146%. `COc1cc2c(cc1-c1c(C)noc1C)ncc1[nH]c(=O)n([C@H](C)c3ccccn3)c12`: the cell viability, % of control (lower = more cytotoxic) was 65.5%. Regarding `Cc1c(NC(=O)OC[C@@H]2COCCN2)cn2ncnc(Nc3ccc4c(cnn4Cc4cccc(F)c4)c3)c12`, the cell viability, % of control (lower = more cytotoxic) came out at 285%.

As for `CCS(=O)(=O)c1cccc(-c2cc(C(=O)NC3CCN(C)CC3)c(C)c3[nH]c4ncc(C)cc4c23)c1`, the cell viability, % of control (lower = more cytotoxic) is 7.25%.

Take `COc1cc2nccc(Oc3ccc(NC(=O)C4(C(=O)Nc5ccc(F)cc5)CC4)cc3)c2cc1OC`: the cell viability, % of control (lower = more cytotoxic) was 5.49%. In the case of `CC(C)(C)c1cc(C(C)(C)C)c(NC(=O)c2c[nH]c3ccccc3c2=O)cc1O`, the cell viability, % of control (lower = more cytotoxic) was 105%. For `Nc1nc(-c2nn(Cc3ccccc3F)c3ncccc23)nc(N)c1N1CCOCC1`, the cell viability, % of control (lower = more cytotoxic) was determined as 199%. Turning to `COC(=O)Nc1nc2ccc(C(=O)c3ccc(F)cc3)cc2[nH]1`, the cell viability, % of control (lower = more cytotoxic) was determined as 78.4%. Regarding `Nc1ccc(C(=O)c2cc3c(ccc4ccccc43)[nH]2)cc1`, the cell viability, % of control (lower = more cytotoxic) came to 66.8%. Regarding `COc1cc(C)c(Sc2cnc(NC(=O)c3ccc(CNC(C)C(C)C)cc3)s2)cc1C(=O)N1CCN(C(C)=O)CC1` (stereo not given), the cell viability, % of control (lower = more cytotoxic) worked out at 140%. Turning to `COC(=O)C1=C(C)NC(C)=C(C(=O)OCCN2CCN(C(c3ccccc3)c3ccccc3)CC2)C1c1cccc([N+](=O)[O-])c1` (stereo not given), the cell viability, % of control (lower = more cytotoxic) amounted to 126%. Take `CC(NCc1ccc2c(c1)nc(NC(=O)c1ccc(-c3cn[nH]c3)s1)n2CC(C)(C)O)C(C)(C)C` (stereo not given): the cell viability, % of control (lower = more cytotoxic) came to 2.71%. For the compound `CCCCc1nc2cc(C=CC(=O)NO)ccc2n1CCN(CC)CC`, the cell viability, % of control (lower = more cytotoxic) worked out at 53.2%. `COc1cc(C(=O)N2CCC(N3CCN(C)CC3)CC2)ccc1Nc1ncc2c(n1)N(C)c1ccccc1C(=O)N2C`: the cell viability, % of control (lower = more cytotoxic) came to 2.17%. For the compound `c1ccc2c(CCNc3ccc(Nc4ccncc4)cc3)c[nH]c2c1`, the cell viability, % of control (lower = more cytotoxic) was found to be 5.37%. `CN1CCC(CNc2ccc3ncc(-c4cccc(OC(F)(F)F)c4)n3n2)CC1`: the cell viability, % of control (lower = more cytotoxic) stood at 11.1%. To `Nc1ccccc1NC(=O)c1ccc(CNc2nccc(-c3cccnc3)n2)cc1` belongs 12.7%. For the compound `Nc1ncnc2c1c(-c1cnc3[nH]ccc3c1)nn2C1CCCC1`, the cell viability, % of control (lower = more cytotoxic) was found to be 7.53%.

For `COc1cc(=C2C=c3ccccc3=N2)[nH]c1=Cc1[nH]c(C)cc1C`, the cell viability, % of control (lower = more cytotoxic) is 17.7%. To `CC(C)C[C@H](NC(=O)CNC(=O)c1cc(Cl)ccc1Cl)B(O)O` belongs 2.43%. To `Cc1cc(Nc2cc(N3CCN(C)CC3)nc(C=Cc3ccccc3)n2)n[nH]1` belongs 9.99% [at 92.2 µM]; to `COc1ccc2c(OCc3nnc4ccc(-c5ccccc5)nn34)ccnc2c1`, 170%. As to `COc1cc2c(Oc3ccc(-c4cnc(Nc5ccc(F)cc5)n(C)c4=O)cc3F)ccnc2cc1OCCCN1CCOCC1`, the cell viability, % of control (lower = more cytotoxic) is 5.93%.

For `CCc1cc2c(cc1N1CCC(N3CCOCC3)CC1)C(C)(C)c1[nH]c3cc(C#N)ccc3c1C2=O`, the cell viability, % of control (lower = more cytotoxic) is 258%. As for `CCCn1c(=O)c2[nH]c(-c3cnn(Cc4cccc(C(F)(F)F)c4)c3)nc2n(CC)c1=O`, the cell viability, % of control (lower = more cytotoxic) was 49.4%. As for `Cc1[nH]nc2ccc(-c3cncc(OC[C@@H](N)Cc4ccccc4)c3)cc12`, the cell viability, % of control (lower = more cytotoxic) amounted to 7.91%. `Cc1cn2cc(C(=O)N(C)CCO)cc(N[C@@H]3CCOc4cccc(C)c43)c2n1`: the cell viability, % of control (lower = more cytotoxic) worked out at 152%. As to `CN(C1CCc2c(c3ccccc3n2CC(=O)O)C1)S(=O)(=O)c1ccc(F)cc1` (stereo not given), the cell viability, % of control (lower = more cytotoxic) is 243%. To `C[C@]1(CO)CN(c2cc(C(=O)Nc3ccc4c(c3)-c3c(c(C(N)=O)nn3-c3ccc(F)cc3)CC4)c(Cl)cn2)C[C@@]1(C)CO` belongs 27.2%.
